In PubChem BioAssay (Tox21):
Inconclusive results are not listed. Calls of active or inactive are those of the source. The call rests on the fitted dose curve; in most records, active means well fitted cell-killing curve with a large enough effect in the repeat runs; inconclusive means weak or mixed curves, or effect the other way; inactive means no such curve, though single readings can be large or run the other way.

experiment: qHTS assay to identify small molecule antagonists of the retinoid-related orphan receptor gamma (ROR-gamma) signaling pathway - cell viability counter screen (AID 1159520); conditions: Tet-on RORgamma CHO cells viability, ATP luminescence, 16 h; series mostly up to 92.4 µM; activity, negative = cytotoxicity: at the top concentration; further: nearly all actives have a fitted effect of over 50% in size
From the text: U.S. Tox21 Program National Center for Advancing Translational Sciences [NCATS] NIH Chemical Genomics Center [NCGC] U.S. Environmental Protection Agency [EPA] National Institutes of Environmental Health Sciences [NIEHS] National Toxicology Program [NTP] U.S. Food and Drug Administration [FDA] Tox21 Assay Overview: Nuclear steroid hormone receptors are involved in many biological processes including inflammatory responses, cell proliferation, and apoptosis. Environmental factors or compounds disrupting these nuclear receptor pathways and gene expression may promote susceptibility to immunotoxicants and autoimmune diseases. One important group of these expression factors are the retinoid-related orphan receptors. To assess compounds that may interfere with the retinoid-related orphan receptor gamma (ROR-gamma) transcription factor, a cell-based luciferase assay was used. The CHO cell-based assay utilizes a TET-inducible ROR expression factor and ROR response element-LUC reporter gene. Reporter gene activity was induced using Doxycycline Hyclate and measured after 16 hr incubation. Tet-on ROR gamma CHO cells were used to screen against the Tox21 10K compound library for cytotoxicity by measuring the viability of the cells based on the quantitation of the ATP.
Tox21 Assay Protocol Summary: Tet-on ROR gamma CHO cells were dispensed at 1,000 cells in 4 uL of culture medium per well into white wall/solid bottom 1536-well plates using a Multidrop Combi (Thermo Scientific, Waltham, MA) dispenser. Following incubation at 37 C and 5% CO2 for 4 hr, 23 nL of compounds dissolved in DMSO, positive controls or DMSO only were transferred by a Pintool station (Kalypsys, San Diego, CA) and after 2 hr incubation at 37 C, one ul of 1 uM (final concentration) of Doxycycline Hyclate was added to all the wells by using a Flying Reagent Dispenser (FRD) (Aurora Discovery, San Diego, CA). After 16 hr incubation at 37 C and 5% CO2, 5 uL of CellTiter-Glo reagent (Promega Corporation, Madison, WI) was added to each assay plate using FRD. After 30 min incubation at room temperature, luminescence was quantified on a ViewLux plate reader (Perkin Elmer, Waltham, MA).
On the % scale 0 is the no-effect control and ±100 the full control effect.

Row | Structure (SMILES) | activity, negative = cytotoxicity
1 | Cc1ccc(NC(N)=O)cc1 | 2.76% (inactive)
2 | COc1ccc2cc(CCC(C)=O)ccc2c1 | -2.12% [at 42.5 µM] (inactive)
3 | Nc1cc(S(=O)(=O)O)ccc1O | -1.07% (inactive)
4 | CCN(CC)CC(=O)Oc1ccc(NC(C)=O)cc1 | 0.841% [at 42.5 µM] (inactive)
5 | O=C1Nc2ccccc2C1=O | -3.02% (inactive)
6 | COc1cc(S(N)(=O)=O)cc(C(=O)O)c1OC | 6.44% [at 42.5 µM] (inactive)
7 | CC(=O)/C=C/C=C1/C2CCC(C2)C1(C)C (stereo not given) | 0.273% [at 42.5 µM] (inactive)
8 | Cc1cc(N)no1 | 2.26% (inactive)
9 | CCCCCCCCCCCCCCCC/C=C/C1CC(=O)OC1=O (stereo not given) | -3.84% [at 42.5 µM] (inactive)
10 | CC(C)(C)NCC(O)COc1cccc2c1CCC(=O)N2 (stereo not given) | -2.91% [at 42.5 µM] (inactive)
11 | CCCCN(CCCC)CCCCCCN(CCCC)CCCC | -14.6% (inactive)
12 | CNC(=O)c1c(I)c(NC(C)=O)c(I)c(C(=O)O)c1I | 0.0752% [at 42.5 µM] (inactive)
13 | O=S(=O)(O)c1ccc(Cl)cc1 | 5.09% (inactive)
14 | CC(C)(C)c1ccc(N)cc1 | 0.737% (inactive)
15 | CC(=O)c1c(C)cc(C(C)(C)C)cc1C | -18.9% (inactive)
16 | O=C1c2ccccc2C(=O)N1CO | 9.57% (inactive)
17 | Clc1cc(Cl)c(Cl)c(Cl)c1Cl | -0.786% (inactive)
18 | CC(CC(=O)Cl)CC(C)(C)C (stereo not given) | -3.52% (inactive)
19 | CCCC(=O)CC | 3.52% (inactive)
20 | C=CCn1cc[n+](C)c1 | 3.15% (inactive)

Row | Structure (SMILES) | activity, negative = cytotoxicity
21 | O=C(c1ccccc1)c1cccc(O)c1 | -0.996% (inactive)
22 | CC(C)(C)OC(=O)c1ccccc1C(=O)O | 3.41% (inactive)
23 | CCCCCC(=O)CC | 2.7% (inactive)
24 | Cc1ccc(S(=O)(=O)NC(=O)NN2CC3CCCC3C2)cc1 (stereo not given) | 5.11% [at 42.5 µM] (inactive)
25 | Cc1ccc(N)nc1 | 1.46% (inactive)
26 | COC(=O)C(c1ccccc1Cl)N1CCc2sccc2C1 (stereo not given) | 6.1% [at 42.5 µM] (inactive)
27 | Cc1ccc(O)c([N+](=O)[O-])c1 | -4.74% (inactive)
28 | CC(O)C(CO)C(C)O (stereo not given) | 2.45% (inactive)
29 | N=C(N)N1CCc2ccccc2C1 | 7.51% [at 8.39 µM] (inactive)
30 | CCCc1ncc(C(=O)O)s1 | 5.39% [at 42.5 µM] (inactive)
31 | O=C(O)/C=C(\CC(=O)O)C(=O)O | 2.81% [at 42.5 µM] (inactive)
32 | CN1CCN(C(=O)C2CCCCC2)CC1 | 0.742% [at 42.5 µM] (inactive)
33 | O=C(O)P(=O)(O)O | -0.967% [at 42.5 µM] (inactive)
34 | CCCCC(CC)COC(=O)CC#N (stereo not given) | 4.7% (inactive)
35 | COC(C)(C)CC(C)=O | 9.9% (inactive)
36 | C=CCCCCCCCCOC(C)=O | 1.88% (inactive)
37 | C=C(C)C(=O)OCCOC1CC2CC1C1C=CCC21 (stereo not given) | -19.5% (inactive)
38 | COC(=O)c1ccccc1Cl | 2.2% (inactive)
39 | NC(=O)CC[C@@H](N)C(=O)O | -1.96% [at 42.5 µM] (inactive)
40 | CC(CN1CC(=O)NC(=O)C1)N1CC(=O)NC(=O)C1 (stereo not given) | -0.113% (inactive)
